Over roughly 68,000 sequences, “fluorescence intensity (a.u.)” has its median near 9,100; the highest 2% begin near 16,000. The entries come from a sample that favours the highest values as a whole.

In this test the target is OsWRKY34 (Oryza sativa, UniProt Q0JBA9 1-250). As to the kind of experiment: protein-binding microarray (RPBM); PBS, 2% BSA, 51.3 ng/ul salmon testes DNA, 50 uM zinc acetate, 200 nM TF, 25 C, 1 h; high values mean tight binding. The following applies: protein: recombinant; tags: N-terminal polyhistidine and DsRed monomer fusion (pET32a); label: CyDye5-dUTP incorporated in the synthesized complementary strand; 3' TTTTT single-stranded linker to array surface; dsDNA, one strand shown. In outline: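 Binding signal here means per-feature fluorescence intensity in arbitrary units. The values were read on an Axon 4000B scanner after a custom Agilent array, double-stranded by primer extension with Cy5-dUTP, was incubated with 200 nM protein at 25 °C for 1 h in PBS with 2% BSA, salmon testes DNA and 50 µM zinc acetate, then washed. The proteins were transcription factors with an N-terminal polyhistidine tag and DsRed, expressed in E. coli BL21-CodonPlus and purified on Ni–NTA.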
OsWRKY34, sequence (Q0JBA9 entry or part of it): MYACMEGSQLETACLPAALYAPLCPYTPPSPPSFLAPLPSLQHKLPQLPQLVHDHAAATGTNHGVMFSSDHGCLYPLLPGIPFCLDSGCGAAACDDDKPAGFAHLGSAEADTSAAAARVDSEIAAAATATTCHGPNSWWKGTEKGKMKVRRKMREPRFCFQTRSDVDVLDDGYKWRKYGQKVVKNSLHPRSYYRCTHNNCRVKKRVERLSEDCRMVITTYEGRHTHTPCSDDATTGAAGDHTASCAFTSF
Regarding “AGAGACTGGTGATGGACTTTACTCTTTTCTTCTCCAACACCGGAGTCACCTAGTGCAG”, the binding signal was 8330 fluorescence intensity (a.u.).
Regarding “GGGCGCCGGTATGCTTCTTCCATTCCACCTATGTGTTTCTCGGAGTCACCTAGTGCAG”, the binding signal was 9490 fluorescence intensity (a.u.).
For the sequence “AAAGTTTTTTGTCGTTGTTTGTTTTCCAGTATTTGCTTTTCGGAGTCACCTAGTGCAG”, the binding signal is 18000 fluorescence intensity (a.u.).
For the sequence “TTGCTTGTTGATTGATTCGTTTTTGTCAATTTTGAAGTTTCGGAGTCACCTAGTGCAG”, the binding signal is 8470 fluorescence intensity (a.u.).
On to “TTTTTGTCTTATTGTTTTGTTTATTTTATTTCAGTTTATTCGGAGTCACCTAGTGCAG”, for which the binding signal is 9760 fluorescence intensity (a.u.).
As for “CGCTTTTGCACAGTATTTTTATTTGCAGAGTTATGTTTGTCGGAGTCACCTAGTGCAG”, the figure is 8090 fluorescence intensity (a.u.); as for “ATTTCTTACGTTGTTGCAGCTTTGTTTTTTTTGCTTATTTCGGAGTCACCTAGTGCAG”, 14900 fluorescence intensity (a.u.); as for “TTTCCCACGTTTTGTCATTTTTTCAGCTATATATTAATTTCGGAGTCACCTAGTGCAG”, 12000 fluorescence intensity (a.u.).
In the case of “CGTTTTTTTTTTCATTCCATGTTTGCATTAGCTTCATTTCCGGAGTCACCTAGTGCAG” it was 13400 fluorescence intensity (a.u.).
On to “TTATGCCAGCCATTTCACTTTTTCCCACGTTTTGTCATTTCGGAGTCACCTAGTGCAG”, for which the binding signal is 18900 fluorescence intensity (a.u.).
As to “TTTGTTTTTTTTGCTTATTTAGTTTTTTTTTCAGCTTTTTCGGAGTCACCTAGTGCAG”, the binding signal was 17300 fluorescence intensity (a.u.).
In the case of “ATTTTTTCACGTTCGGACCTATGGTTTTTTTGCCACTTTGCGGAGTCACCTAGTGCAG” it was 8520 fluorescence intensity (a.u.).
Turning to “ATTCCGGTCATTTACGCGCTTTTAGCTTTGCCCTTCATTTCGGAGTCACCTAGTGCAG”, the binding signal is 17200 fluorescence intensity (a.u.).
In the case of “TTACTCTACTCATTTAGCTTTTGGTTGGTTGGTTCCCTTCCGGAGTCACCTAGTGCAG” it was 14400 fluorescence intensity (a.u.); in that of “ACAAATTCCTGACTTCACGGTTTTCTATTTGGTTGTAATACGGAGTCACCTAGTGCAG”, 9590 fluorescence intensity (a.u.).
Regarding “TTTTTTTATTCGTGTCTGAAAATCATTTCCGATATCCGGTCGGAGTCACCTAGTGCAG”, the binding signal was 8470 fluorescence intensity (a.u.).
As for “CACTAAAGTTTCATTGGGTTTTCAGTTTTCACTTCATTATCGGAGTCACCTAGTGCAG”, the figure is 10700 fluorescence intensity (a.u.); as for “ATTCGTTTCGTATTTATGCCCGATATTATCCGTGCTTCTACGGAGTCACCTAGTGCAG”, 9200 fluorescence intensity (a.u.); as for “TCTCTTTCTCTCTCTCCTCTTCTTCCTTGGCGAGTTGTGCCGGAGTCACCTAGTGCAG”, 8080 fluorescence intensity (a.u.).
Turning to “ATCCATCCGAGCTCTCTCTCTCTCTCTGTCTTCTCTCTACCGGAGTCACCTAGTGCAG”, the binding signal is 10700 fluorescence intensity (a.u.).
As to “TATTTTCGTCCGGTTTTTTCCACTCACCAGTCACCACCCCCGGAGTCACCTAGTGCAG”, the binding signal is 8490 fluorescence intensity (a.u.).
For “ACCACTCACCTCATGATTTTCGTTGTATTCGTTCCAGTCCCGGAGTCACCTAGTGCAG”, the binding signal is 20000 fluorescence intensity (a.u.).
Take “ACTCCAGCATGATCCACAACACCACTCACCTCATGATTTTCGGAGTCACCTAGTGCAG”: the binding signal is 8770 fluorescence intensity (a.u.).
Regarding “CTCTCCTCCTCCGTTCCTGACTCCACCACTCACATTCATTCGGAGTCACCTAGTGCAG”, the binding signal is 13200 fluorescence intensity (a.u.).
As for “TGCCTCTGTTACCACACTCTCACCTTGCTTAATAAATGCTCGGAGTCACCTAGTGCAG”, the figure is 9800 fluorescence intensity (a.u.).
As to “CCCTATCCATTAATTACTCGCTTCGTGGTCGGAATCCATGCGGAGTCACCTAGTGCAG”, the binding signal was 8200 fluorescence intensity (a.u.).
As for “ATGGAGGCGGTGGTCGGAGGTGGCAGACGATGCTCGGGGACGGAGTCACCTAGTGCAG”, the binding signal was 8040 fluorescence intensity (a.u.).
Take “TTGGATTGCAGTGGGGCGGACGGCGGTGGGCGGGGCTTCTCGGAGTCACCTAGTGCAG”: the binding signal is 27600 fluorescence intensity (a.u.).
In the case of “TTGACGGAGCATCTATACCCGGTTTTGTAGTTCATGAACACGGAGTCACCTAGTGCAG” it was 9100 fluorescence intensity (a.u.); in that of “CATCCGTATTTTAATGTATGACACCGTTGACTTTTCGACTCGGAGTCACCTAGTGCAG”, 19100 fluorescence intensity (a.u.).
On to “TGGTTTTCTGTTTTCTTGGTTTTGGGTGGTGGCAGTTGACCGGAGTCACCTAGTGCAG”, for which the binding signal is 23200 fluorescence intensity (a.u.).
In the case of “AACGCGTGTATTTCTATGCTTTTGATATTGATCTTGCATCCGGAGTCACCTAGTGCAG”, the binding signal is 8230 fluorescence intensity (a.u.).
For the sequence “GCTCTCTTCTCGCCGCCTCGGCCTCGCCGCCGTGGCCGCCCGGAGTCACCTAGTGCAG”, the binding signal was 9500 fluorescence intensity (a.u.).
Consider “CGTTTGACCGTTCGTCTTATTTGAAAATTTTTTATGCTTACGGAGTCACCTAGTGCAG”, for which the binding signal was 10100 fluorescence intensity (a.u.).
In the case of “CGCACTGGCGGGGCTTGGAGCTGGGGTTTCTAGGGTTTGGCGGAGTCACCTAGTGCAG”, the binding signal was 8980 fluorescence intensity (a.u.).
As to “ATATTCCCTCCGTTTTGAAATGTTTGACGCCGTTGACTTTCGGAGTCACCTAGTGCAG”, the binding signal was 17000 fluorescence intensity (a.u.).
In the case of “GCATGAGTAGGGGATGGCATTAAAACAGGTTGGTCAGGTGCGGAGTCACCTAGTGCAG” it was 8920 fluorescence intensity (a.u.).
Take “CGCTCCACCACCCGCCCGCTCGCCCATTTCCTCTCCCTTTCGGAGTCACCTAGTGCAG”: the binding signal is 12300 fluorescence intensity (a.u.).
For “ATGGGTGGAGGAGTGGGAGGGGATTAAATATCGGCGGAGGCGGAGTCACCTAGTGCAG”, the binding signal was 9240 fluorescence intensity (a.u.).
With “CGCAGTCCGAAGTTGATTTTTTTTTTTTTTACGGAGTACTCGGAGTCACCTAGTGCAG”, the binding signal is 8250 fluorescence intensity (a.u.).
For the sequence “CGGCGGAGGAGGAGGAGGAGGGGTGGGGAAGAAGAGGGGACGGAGTCACCTAGTGCAG”, the binding signal was 22800 fluorescence intensity (a.u.).
For the sequence “ACATGGGCTGGGCTGGGCTGGGCTCTTCTTCCTTTTTGTTCGGAGTCACCTAGTGCAG”, the binding signal was 21900 fluorescence intensity (a.u.).
“CTTTTCTCATCCCTTTTGTTTCTTCACTCCGGCTCACCGCCGGAGTCACCTAGTGCAG”: the binding signal was 8230 fluorescence intensity (a.u.).
In the case of “GCAATTATTAATGTACCGCTCCGTTTTCATTTTTGGGTTGCGGAGTCACCTAGTGCAG”, the binding signal is 8630 fluorescence intensity (a.u.).
For the sequence “CGTGGGCCCCACCCGTGCCAGCTCACCTCATCCCCACCACCGGAGTCACCTAGTGCAG”, the binding signal is 8940 fluorescence intensity (a.u.).
On to “GATGCCTGCCAATCTGCCATGCCATTATATCTGCAGTTCTCGGAGTCACCTAGTGCAG”, for which the binding signal is 12000 fluorescence intensity (a.u.).
Turning to “TCCTCGCCGACGGCGTGCCGGCTCACGTTGCACCTCACCGCGGAGTCACCTAGTGCAG”, the binding signal is 8210 fluorescence intensity (a.u.).
As to “CCGGTCGTTTCCCGTATTGTTGGCATATATGTACACGGAGCGGAGTCACCTAGTGCAG”, the binding signal was 8030 fluorescence intensity (a.u.).
Take “CCATGCTCGCGGCGTTTACTTTCCTCACTATTTTTTAGATCGGAGTCACCTAGTGCAG”: the binding signal was 9410 fluorescence intensity (a.u.).
In the case of “GGCGGCGGCGGGGTGGCCTTGGCCGGGTGCCTTGGTGGATCGGAGTCACCTAGTGCAG”, the binding signal is 10300 fluorescence intensity (a.u.).
As for “TAGTTGTCAGGTCGCTCCGCTTCATTCTGCTGTGCATTTTCGGAGTCACCTAGTGCAG”, the binding signal is 10100 fluorescence intensity (a.u.).
As for “AGATTACGCCGTTAACTTTTTCTCACATGTTTGACCATTCCGGAGTCACCTAGTGCAG”, the binding signal was 11000 fluorescence intensity (a.u.).
Turning to “TCTCGCTCCTCATGCTCCTCTCCCGGCGGCGACGCTATGCCGGAGTCACCTAGTGCAG”, the binding signal was 8080 fluorescence intensity (a.u.).
Take “TTTTGGGGTGGGTTTTGGTATCTGATGCTTACGGGCATCTCGGAGTCACCTAGTGCAG”: the binding signal is 18100 fluorescence intensity (a.u.).
For “GGTGGAGGCGGGCGCGGTGGAGGCGGGGAGGAAGGGGAGCCGGAGTCACCTAGTGCAG”, the binding signal is 15100 fluorescence intensity (a.u.).
For the sequence “TGGATGGTACTCCCTCCTCTAAATGTTTGACGCCGTTGACCGGAGTCACCTAGTGCAG”, the binding signal is 14400 fluorescence intensity (a.u.).
As for “GGCTCGGGGCGGCGGAATCATGGGCGATTGGGGCGGCAACCGGAGTCACCTAGTGCAG”, the figure is 22500 fluorescence intensity (a.u.); as for “TTGGGTTGGGTTGGGTGGTCCATTCTGTACGGTGCGCCGGCGGAGTCACCTAGTGCAG”, 19600 fluorescence intensity (a.u.); as for “TCATCTTGCTTTCCCCTTCTTCGCCCACGCGGCCGCGGCCCGGAGTCACCTAGTGCAG”, 8620 fluorescence intensity (a.u.).
As for “GTTGTCGGTGTGTGGGTGGTGATATATTTTTTTAACTGGTCGGAGTCACCTAGTGCAG”, the binding signal was 9020 fluorescence intensity (a.u.).
Regarding “GGGTTGAGATGGGAGTAGAGGGGAGTGAGGTGGAAGAAGACGGAGTCACCTAGTGCAG”, the binding signal was 8360 fluorescence intensity (a.u.).
With “CTCTCGCCCTTCGCGCTGACCTCCTCACAGCTGCTCTCGCCGGAGTCACCTAGTGCAG”, the binding signal was 8440 fluorescence intensity (a.u.).
As for “TCCATCGCGCGTCGTCTCCACCTTTGTTGCTTGTGCCACCCGGAGTCACCTAGTGCAG”, the figure is 10200 fluorescence intensity (a.u.); as for “GCTTTTGGCTGTGGTGGGTGCTTGTGGGTGGAGAGAGAGACGGAGTCACCTAGTGCAG”, 19300 fluorescence intensity (a.u.).
“ACTCCCTCCGTTTCACAATGTAAGTCATTCTAGCATTTCCCGGAGTCACCTAGTGCAG”: the binding signal was 9500 fluorescence intensity (a.u.).

The values above are taken from publication PMC7819943, “Rice protein-binding microarrays: a tool to detect cis-acting elements near promoter regions in rice”.
